{"source": "PubChem BioAssay (NCATS)", "note": "Results filed as inconclusive are left out. The source made the active and inactive calls. The call rests on the fitted dose curve; in most records, active means well fitted inhibition curve with a large enough effect in the repeat runs; inconclusive means weak or mixed curves; inactive means flat fitted curve, though single readings scatter. On the % scale 0 is the no-effect control and ±100 the full control effect; potency means the concentration at half of the fitted maximal effect.", "data": [{"target": "Cytochrome P450 2D6 (Homo sapiens) (UniProt P10635)", "sequence (P10635 whole entry, looked up)": "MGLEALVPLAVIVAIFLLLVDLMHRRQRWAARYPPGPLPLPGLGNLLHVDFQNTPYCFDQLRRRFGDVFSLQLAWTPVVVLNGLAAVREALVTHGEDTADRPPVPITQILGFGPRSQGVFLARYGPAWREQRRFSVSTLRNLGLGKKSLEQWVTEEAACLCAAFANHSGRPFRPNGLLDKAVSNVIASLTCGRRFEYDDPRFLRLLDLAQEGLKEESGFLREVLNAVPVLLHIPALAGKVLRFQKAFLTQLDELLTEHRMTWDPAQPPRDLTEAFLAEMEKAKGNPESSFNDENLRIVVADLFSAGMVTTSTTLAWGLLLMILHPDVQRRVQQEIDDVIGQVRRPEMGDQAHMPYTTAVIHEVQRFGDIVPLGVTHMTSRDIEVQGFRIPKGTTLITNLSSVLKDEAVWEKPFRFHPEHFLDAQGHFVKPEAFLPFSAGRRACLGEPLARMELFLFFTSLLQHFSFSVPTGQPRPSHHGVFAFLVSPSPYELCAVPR", "test": "Cytochrome P450 family 2 subfamily D member 6 (CYP2D6) small molecule antagonists: luciferase biochemical (cell-free) qHTS assay (AID 1645840); further: nearly all actives have a fitted effect of over 55% in size", "details": "P450-Glo CYP2D6 enzyme, luciferin luminescence, 1 h; series mostly up to 57.4 µM; activity change, negative = inhibition: at the top concentration", "procedure": "National Center for Advancing Translational Sciences [NCATS] Assay Overview: Cytochrome P450 (CYP) enzymes are membrane-bound hemeproteins that play a key role in metabolism of drugs and xenobiotics. Assaying the effect of chemicals on CYP isozymes is useful to minimize the adverse drug reactions and toxicities in drug development process. Chemical compounds were tested for their effect on CYP enzyme activities by using P450-Glo (TM) screening systems (Promega Corporation, Madison, WI). These systems provide a luminescent method containing proluciferin substrates and are converted to luciferin products by CYP isozymes. The luciferin products formed are detected with a luciferin detection reagent, and the amount of light produced is proportional to CYP activity. P450-Glo (TM) CYP2D6 screening system (Catalog. No. V9890) was used to detect the compounds that interfere in CYP2D6 activity.\nAssay Protocol Summary: Two ul of enzyme-substrate mix was dispensed into medium binding white/solid 1536-well plates (Greiner Bio-One North America Inc., Monroe, NC) using a Flying Reagent Dispenser (FRD, Aurora Discovery, San Diego, CA). […] The assay plates were incubated at room temperature for 10 min. Then 2 ul of NADPH regeneration solution was added to each well of the assay plates using an FRD and incubated at room temperature for 1 h. The reaction was stopped by adding 4 ul of detection reagent using an FRD and after 20 min incubation at room temperature, the luminescence signal was measured using a ViewLux plate reader (Perkin Elmer, Shelton, CT). Data were expressed as relative luminescence units.", "values": [{"compound": "c1cc(-c2cc(C3CCNCC3)[nH]n2)ccn1", "Potency": "15.1 µM (active)"}, {"compound": "Cc1c(C)c(NCC(=O)N(C)C2CCN(Cc3ccc(C(N)=O)cc3)CC2)c(C)c(C)c1N", "Potency": "21.3 µM (active)"}, {"compound": "Cc1cc(CNC(=O)c2cc(C(=O)NCc3ccc(F)c(C)c3)ncn2)ccc1F", "activity change, negative = inhibition": "-0.484% (inactive)"}, {"compound": "CC(=O)N[C@H](Cc1c[nH]c2ccccc12)C(=O)OCc1cc(C(F)(F)F)cc(C(F)(F)F)c1", "Potency": "19 µM (active)"}, {"compound": "Cc1[nH]c2ccccc2c1CC(=O)N[C@@H](Cc1ccccc1)C(=O)N(C)c1ccccc1", "Potency": "16.9 µM (active)"}, {"compound": "Cc1cccc(-c2nn3c(c2-c2ccnc4ccc(C(N)=O)cc24)CCC3)n1", "activity change, negative = inhibition": "2.55% (inactive)"}, {"compound": "Cc1occc1C(=O)n1ccnc1", "activity change, negative = inhibition": "-0.801% (inactive)"}, {"compound": "O=C(OC(C(F)(F)F)C(F)(F)F)N1CCN(Cc2cccc(Oc3ccccc3)c2)CC1", "Potency": "1.51 µM (active)"}, {"compound": "COc1cnc(-n2cnc(C)n2)c2[nH]cc(C(=O)C(=O)N3CCN(C(=O)c4ccccc4)CC3)c12", "activity change, negative = inhibition": "1.47% (inactive)"}, {"compound": "CC1(C)CC=C(C#Cc2ccccc2)c2cc(/C=C/c3ccc(C(=O)O)cc3)ccc21", "activity change, negative = inhibition": "-0.0837% (inactive)"}, {"compound": "CCCCNc1nc(N)c2[nH]c(=O)n(Cc3ccc(OCCN(C)C)nc3)c2n1", "activity change, negative = inhibition": "-18.9% (inactive)"}, {"compound": "CC(C)c1c(NC(=O)Nc2ccc(Cl)cc2)c(=O)n(-c2ccccc2)n1C", "Potency": "12 µM (active)"}, {"compound": "COc1ccc(CC(=O)NCc2ccccc2-c2ccccc2C(=O)NCCc2cccnc2)cc1", "Potency": "10.7 µM (active)"}, {"compound": "Cc1nc2ccccc2c(-c2ccc3c4c(ccnc24)CCO3)c1[C@H](OC(C)(C)C)C(=O)O", "activity change, negative = inhibition": "-17.6% (inactive)"}, {"compound": "Nc1ncnc2c1ncn2[C@H]1O[C@@H](C(=O)N2CCN(CC(=O)Nc3cccc4c3CNC4=O)CC2)[C@H](O)[C@@H]1O", "activity change, negative = inhibition": "11.1% (inactive)"}, {"compound": "CCC1(O)CC2c3cc(OC)c(OC)cc3CCN2CC1CC(C)C", "note": "(stereo not given)", "Potency": "0.849 µM (active)"}, {"compound": "Cn1cc(CCn2cnc(-c3cnn(C)c3)c2-c2ccc(C#N)cc2)cn1", "activity change, negative = inhibition": "-2.74% (inactive)"}, {"compound": "O=C(O)c1cc(C(F)(F)F)ccc1N1CC[C@H](OCc2ccccn2)C1", "activity change, negative = inhibition": "0.19% (inactive)"}, {"compound": "Cc1c(Cc2ccc3ccccc3n2)c2cc(F)ccc2n1CC(=O)O", "activity change, negative = inhibition": "-4.38% (inactive)"}, {"compound": "CCOc1nc2c(N)ncnc2n1CC", "activity change, negative = inhibition": "-5.56% (inactive)"}, {"compound": "COc1ccnc(CCc2nc3ncccc3[nH]2)c1", "activity change, negative = inhibition": "-18.7% (inactive)"}, {"compound": "CCOC(=O)C1=C(N)Oc2ccc(Cl)cc2C1C(C#N)C(=O)OCC", "note": "(stereo not given)", "Potency": "16.9 µM (active)"}, {"compound": "CC(C)[C@@](O)(c1ccc2cc(OC(F)F)c(OC(F)F)cc2c1)c1cn[nH]n1", "Potency": "1.69 µM (active)"}, {"compound": "N#Cc1cc(-c2n[nH]c(-c3ccncc3)n2)ccn1", "activity change, negative = inhibition": "-17.6% (inactive)"}, {"compound": "CCCCS(=O)(=O)NC(Cc1ccc(OCCCCC2CCNCC2)cc1)C(=O)O", "note": "(stereo not given)", "activity change, negative = inhibition": "6.26% (inactive)"}, {"compound": "COc1ccccc1Oc1c(NS(=O)(=O)c2ccc(C)cn2)nc(-c2ccncc2)nc1OC", "activity change, negative = inhibition": "-13.6% (inactive)"}, {"compound": "NC1=NC2(c3cc(NC(=O)c4ccc(F)cn4)ccc3F)COCC2CS1", "note": "(stereo not given)", "Potency": "4.77 µM (active)"}, {"compound": "CCCSc1nc(NC2CC2c2ccc(F)c(F)c2)c2nnn(C3CC(OCCO)C(O)C3O)c2n1", "note": "(stereo not given)", "Potency": "21.3 µM (active)"}, {"compound": "CCCC(=O)Nc1cccc(NC(=O)c2ccccc2Br)c1", "activity change, negative = inhibition": "-11.4% (inactive)"}, {"compound": "O=C(NC1CCN(CC(F)(F)F)CC1)c1ccc(-c2cccc(F)c2)nc1", "activity change, negative = inhibition": "11.5% (inactive)"}, {"compound": "COc1ccnc2[nH]cc(C(=O)C(=O)N3CCN(C(=O)c4ccccc4)CC3C)c12", "note": "(stereo not given)", "Potency": "3.01 µM (active)"}, {"compound": "COc1ccc(N2CCN(CCCNC(=O)Cn3c(=O)c4cccn4c4c(C)ccnc43)CC2)cc1", "activity change, negative = inhibition": "0.328% (inactive)"}, {"compound": "COc1ccccc1CN[C@H]1CCCN[C@H]1c1ccccc1", "Potency": "1.07 µM (active)"}, {"compound": "CCC(=O)N1CCc2cc(OC)c(O)cc2C1", "Potency": "16.9 µM (active)"}, {"compound": "Cc1nc2cc(-c3cc(F)cc(C#N)c3)ccc2s1", "activity change, negative = inhibition": "18.5% (inactive)"}, {"compound": "COc1cnc(-c2ccc(Cn3c(CC(C)(C)C(=O)O)c(SC(C)(C)C)c4cc(OC[C@@H]5Cc6ccccc6N5C(C)=O)ccc43)cc2)nc1", "activity change, negative = inhibition": "-0.908% (inactive)"}, {"compound": "Cc1onc(-c2ccccc2Cl)c1C(=O)N(C)c1ccc(Cl)cc1", "activity change, negative = inhibition": "-1.39% (inactive)"}, {"compound": "COC(=O)C(CC1CCCC1)c1ccc(S(C)(=O)=O)cc1", "note": "(stereo not given)", "Potency": "12 µM (active)"}, {"compound": "Cc1ccc2[nH]c(=O)c(C3=NN(C(=O)CCC(=O)O)C(c4ccc(Br)cc4)C3)c(-c3ccccc3)c2c1", "note": "(stereo not given)", "activity change, negative = inhibition": "-1.11% (inactive)"}, {"compound": "CC(C)NC(=O)c1ccc(C#Cc2ccncc2)cn1", "activity change, negative = inhibition": "-2.97% (inactive)"}]}]}
